Each structure is given as a SMILES string. Compounds without any hit were thinned out: in the full panel of roughly 79,000, 15% have a hit. Activity calls are given as the source filed them. Cut-off read from the data, not from the text of the source: active = growth inhibition above about 70%; inactive = the rest.

This test in a line: NCI Yeast Anticancer Drug Screen. Data for the mlh1 rad18 strain (AID 175). The following applies: S. cerevisiae mlh1 rad18 strain growth inhibition; at 50.0 µM; active compounds read high. In outline: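 Vehicle-treated cultures served as the reference for growth inhibition in a yeast strain carrying DNA damage repair alterations exposed to each compound.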
As to `CCC1(c2ccc(N3C(=O)c4ccccc4C3=O)cc2)CCC(=O)NC1=O` (stereo not given), the growth inhibition was 5.4% (inactive). Take `CN(C)c1c([N+](=O)[O-])cc(N2C(=O)C=CC2=O)cc1[N+](=O)[O-]`: the growth inhibition was 90.7% (active).

For `CCOC1(OCC)Oc2c(Cl)c(Cl)c(Cl)c(Cl)c2OC1(OCC)OCC`, the growth inhibition was 98.7% (active).

As to `CC(=O)NC1=C(Oc2ccccc2)C(=O)c2ccccc2C1=O`, the growth inhibition is 99.1% (active). As to `CC1SC(=S)N(c2ccc(Cl)cc2)C1=O` (stereo not given), the growth inhibition is 71.8% (active). The same measure for `CC(NNC(=S)N1CC2CCC(CC2)C1)c1cc2ccccc2cn1` (stereo not given): 98% (active); for `CCCCCCCCCCCCCC(=O)N1CCOCC1`: 99.3% (active). The same measure for `COC(O)C(=O)c1c2c(cc3c1CC1(Cc4cc5c(cc4C1)CCC5)C3)CCC2` (stereo not given): 90.5% (active); for `CCC(=O)OCC(=O)c1ccc(-c2ccccc2)cc1`: -1.05% (inactive). The same measure for `CN(Cc1cnc2nc(N)nc(N)c2n1)c1ccc(C(=O)NC(CCC(=O)O)C(=O)O)cc1` (stereo not given): 25.1% (inactive); for `COc1ccc(C(=O)Nc2ccc(O)c(=O)cc2)cc1`: 55.6% (inactive). For the compound `c1cc[c]([Sn]([NH]c2ncnc3[nH]cnc23)([NH]c2ncnc3[nH]cnc23)[c]2ccccc2)cc1`, the growth inhibition is 89.2% (active).

`CCCCCCCCCCCC1C(C#N)C(=O)NC(=O)C1C#N` (stereo not given): the growth inhibition is 26% (inactive). `c1ccc(CSc2nnc3c4ccccc4c4ccccc4c3n2)cc1`: the growth inhibition was 42% (inactive). To `Cc1ccc(-n2cc(-c3ccc(Cl)cc3)c3c(N)ncnc32)cc1` belongs 96.8% (active); to `C[C@]12CCC3[C@@H](CC[C@@H]4c5nonc5CC[C@]34C)C1CCC(=O)N2` (stereo not given in full), 25.4% (inactive); to `CCN(CC)Cc1cc(N=Nc2c(O)ccc3c(N=Nc4ccc(O)c(CN(CC)CC)c4)c(O)ccc23)ccc1O`, 93.7% (active). Turning to `CC(C)(C)c1ccc(OC(=O)Nc2ccc(Cl)cc2[N+](=O)[O-])c(Br)c1`, the growth inhibition is 77.5% (active). `CCC(CCCN(CC)CCc1ccccc1)OC(=O)c1cc(OC)c(OC)c(OC)c1` (stereo not given): the growth inhibition is 54.5% (inactive).

Regarding `CCN1/C(=C\c2cc[n+](CC)c3ccccc23)C=Cc2ccccc21`, the growth inhibition is 53.4% (inactive). On to `CC1=C(C(=O)Nc2ccccc2C)C(c2ccc(Cl)c(Cl)c2)C(C(=O)Nc2ccccc2C)=C(C)N1`, for which the growth inhibition is 77.1% (active). To `Clc1ccc2nc3c(c(N4CCOCC4)c2c1)CCCC3` belongs 99.2% (active); to `N#Cc1cc2cccn2c2c1cnn2-c1ccccc1`, -2.95% (inactive). The same measure for `COc1cccc(C2c3cc4c(cc3OC(Nc3ccccc3)C2C)OCO4)c1O` (stereo not given): 96.5% (active). To `Nc1nc(-c2ccccc2)c(-c2ccccc2)c(-c2nc(N)nc(-c3ccccc3)c2-c2ccccc2)n1` belongs 7.8% (inactive). As for `CCOC(C)c1ccccc1` (stereo not given), the growth inhibition was -0.2% (inactive). To `O=C1OC(CCCl)(c2ccccc2)CC1CN1CCOCC1` (stereo not given) belongs 73.6% (active); to `OC(Cc1ccccc1)(c1ccccc1)C(O)(Cc1ccccc1)c1ccccc1` (stereo not given), 87.2% (active). On to `COc1ccc(N=N/N=c2\sc3cc(OC)ccc3n2C)cc1`, for which the growth inhibition is 46.8% (inactive). As to `CCCCCC(CO)C(O)(C(F)(F)F)C(F)(F)F` (stereo not given), the growth inhibition is 49.1% (inactive).

Take `CC1=C(C(=O)Nc2ccccc2)C(c2ccccc2F)C(C(=O)Nc2ccccc2)=C(C)N1`: the growth inhibition was 50.5% (inactive). To `CCOCCC(=O)NNc1ccccc1` belongs 58% (inactive); to `CCOC(=O)C(Br)C(Br)c1cccc([N+](=O)[O-])c1` (stereo not given), 99.6% (active).

For the compound `Cc1ccc(-c2c(C#N)c(-c3ccccc3)n(NS(=O)(=O)c3ccc(C)cc3)c(=O)c2C#N)cc1`, the growth inhibition is 77.2% (active). The same measure for `CNC(=O)N1N[C@H](c2ccccc2)[C@@H]1c1ccccc1`: -14.1% (inactive); for `CCCCCCCCCN(CCCCCCCCC)CC(O)c1cc2c(c3ccccc13)CCCC2` (stereo not given): 98.8% (active); for `O=C(O)C(c1ccc(Cl)cc1)c1ccc(Cl)cc1`: 95.8% (active).

For `O=C1c2ccc3ccccc3c2CN2C(=O)CCC12` (stereo not given), the growth inhibition is 23.5% (inactive).

As to `CCCCCCCCCCCCCCCCNc1ccn(C2CC(OP(=O)(O)OCC3OC(n4cc(CC)c(=O)[nH]c4=O)CC3O)C(CO)O2)c(=O)n1` (stereo not given), the growth inhibition was 16.3% (inactive). In the case of `Cc1cc(Cl)c(O)c(-c2cc(-c3cccc([N+](=O)[O-])c3)c3c(N)[nH]c(=S)nc3n2)c1`, the growth inhibition was 25.8% (inactive).
